Compounds with a hit are over-represented: about 12% of the library has one in this group of screens.
Shiga inhibitor: A qHTS for Small Molecule Inhibitors of Shiga Toxin; 290,000 tested, 9.2% active; inhibition, % at 38.7 µM; Vero cells, Shiga toxin protein synthesis inhibition reporter; in the data active = inhibition mostly above about 28%, no sharp cut-off; inactive = mostly below about 43%; also: 0% is about no effect
SARS PLpro yeast: qHTS of Yeast-based Assay for SARS-CoV PLP; AID 485353, 2010; Potency, µM (titrated, usually from 32.9 µM), without a hit: at the top dose activity, positive = growth rescue, most hits filed as activators; S. cerevisiae expressing SARS-CoV PLpro, growth rescue; 330,000 tested, 0.19% active; also: potency is read from the fitted curve at half-maximal effect; 0% is about no effect; nearly all actives have a fitted effect of over 55% in size
NS1 function inh: qHTS Assay for Inhibitors of Influenza NS1 Protein Function; Potency, µM (titrated, usually from 46.1 µM), without a hit: top-dose activity, positive = more growth; 270,000 tested, 0.4% active; also: potency is read from the fitted curve at half-maximal effect; actives are rising curves; nearly all actives have a fitted effect of over 50% in size
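Compounds were scored for reversing the slow growth caused by influenza A NS1 in S. cerevisiae, measured by optical density at 600 nm. Assay medium contained 2% galactose at pH 6.0; NS1-free yeast of the same strain were the positive control.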
CHX counter: Cycloheximide Counterscreen for Small Molecule Inhibitors of Shiga Toxin; max response, %; 300,000 tested, 12% active; cell reporter, cycloheximide protein synthesis inhibition counterscreen; AID 2314, 2010; in the data active = max response mostly above about 13%, no sharp cut-off; inactive = mostly below about 14%; also: read at 38.3 µM for the half of the compounds with a filed dose; 0% is about no effect
An asterisk follows results filed as active; [ ] = remark or other dose. Unless noted, calls follow the shape of the full dose curve.

What do the screens show for `CCN(CC)c1ccc(/C=N/N2CCN(Cc3cccc4ccccc34)CC2)c(O)c1`?
Shiga inhibitor: -5; SARS PLpro yeast: 12%; NS1 function inh: 8%; CHX counter: -5

What do the screens show for `C[n+]1c2ccccc2nc2ccc(NCCO)cc21`?
Shiga inhibitor: -1; SARS PLpro yeast: 0%; NS1 function inh: -1%; CHX counter: 13*

Results for CCN1CCN(c2ccc(NC(=O)c3cccc(F)c3)cc2Cl)CC1 ?
Shiga inhibitor: 97*; SARS PLpro yeast: -2%; NS1 function inh: -2%; CHX counter: 18*

Results for Cc1nnc(SCc2nnc(-c3ccc(Cl)cc3)o2)n1-c1ccccc1 ?
Shiga inhibitor: 34; SARS PLpro yeast: -6%; NS1 function inh: -12%; CHX counter: 11

How did CN(C)c1ccc(C(=S)NC2CCCCC2)cc1 do in these assays?
Shiga inhibitor: 69*; SARS PLpro yeast: 0%; NS1 function inh: -2%; CHX counter: 25*

How did CN(CC(=O)Nc1ccc(Cl)c(Cl)c1)C(=O)c1cccc2cccnc12 do in these assays?
SARS PLpro yeast: 1%

How did CCc1ccc(NC(=O)COC(=O)CCc2nc3cc(S(=O)(=O)N(CC)CC)ccc3n2C)cc1 do in these assays?
Shiga inhibitor: 7; SARS PLpro yeast: 0%; NS1 function inh: -6%; CHX counter: 5

Results for COc1ccccc1C(=O)Nc1ccc2c(c1)n(C)c(=O)n2C ?
Shiga inhibitor: -4; SARS PLpro yeast: -4%; NS1 function inh: -24%; CHX counter: -2

What do the screens show for `CN(C)c1ccc(-c2sc(Nc3ccccc3)n[n+]2-c2ccc(F)cc2)cc1`?
Shiga inhibitor: 50*; SARS PLpro yeast: 3%; NS1 function inh: -8%; CHX counter: 36*

Results for COc1cc(C(=O)O/N=C(\N)c2ccccn2)cc(OC)c1OC ?
Shiga inhibitor: 66*; SARS PLpro yeast: -1%; NS1 function inh: -4%; CHX counter: 34*

What do the screens show for `Oc1c(C(Nc2nccs2)c2ccc(C(F)(F)F)cc2)ccc2cccnc12` (stereo not drawn)?
Shiga inhibitor: 20; SARS PLpro yeast: -26%; CHX counter: -2

Results for CCOC(=O)c1sc(NC(=S)NC(=O)c2ccccc2)c(C(=O)OCC)c1C ?
Shiga inhibitor: -6; SARS PLpro yeast: -7%; NS1 function inh: -16%; CHX counter: -1

Results for O=C(O)c1cccc(N/N=C/c2cn(-c3ccccc3)nc2-c2cccs2)c1 ?
Shiga inhibitor: 150*; SARS PLpro yeast: -8%; CHX counter: 52*

What do the screens show for `COc1ccc([C@]23Cc4ccccc4C(O2)c2c(cc(-c4ccccc4)oc2=O)O3)cc1`?
Shiga inhibitor: inactive; SARS PLpro yeast: 0%[6.58 µM]; NS1 function inh: -27%; CHX counter: 10

What do the screens show for `C=Cc1ccc(C(=O)N2CCCC(Nc3ccc4c(c3)OCCO4)C2)cc1` (stereo not drawn)?
Shiga inhibitor: 15; SARS PLpro yeast: -9%; NS1 function inh: 10%; CHX counter: 12*

Results for CSc1nnc(Nc2ccccc2C)s1 ?
Shiga inhibitor: 12; SARS PLpro yeast: -9%; NS1 function inh: -10%; CHX counter: 16*

Results for CC(C)OCCCNC1=C(Cl)C(=O)c2ccccc2C1=O ?
Shiga inhibitor: 66*; SARS PLpro yeast: 0%; NS1 function inh: -6%; CHX counter: 49*

What do the screens show for `CCC(=O)Nc1ccc(N2CCN(CC)CC2)c(Cl)c1`?
Shiga inhibitor: -14; SARS PLpro yeast: inconclusive; NS1 function inh: 13%; CHX counter: 12

Results for Cc1ccc(C)c(OCc2cc(C(=O)N(C)Cc3nccs3)no2)c1 ?
Shiga inhibitor: 52*; SARS PLpro yeast: -10%; NS1 function inh: -16%; CHX counter: 23*

Results for CCN(CC)S(=O)(=O)c1cc(C(=O)OCC(=O)NC(=O)c2cccn2C)ccc1C ?
Shiga inhibitor: -4; SARS PLpro yeast: 3%; NS1 function inh: 4%; CHX counter: 1

What do the screens show for `O=C(NCC1(N2CCCCC2)CCCCC1)c1cccc(S(=O)(=O)Nc2ccc(F)cc2)c1`?
SARS PLpro yeast: -6%

What do the screens show for `Cc1cc(-c2nc3ccccc3o2)c2ccccc2n1`?
Shiga inhibitor: 13; SARS PLpro yeast: -6%; NS1 function inh: -40%; CHX counter: -3

Results for Cn1ccnc1SCC(=O)c1ccc(O)cc1 ?
Shiga inhibitor: 37; SARS PLpro yeast: 1%; NS1 function inh: 4%; CHX counter: 26*

Results for Cc1ccccc1/C=N/Nc1ncnc2nc[nH]c12 ?
Shiga inhibitor: 72*; SARS PLpro yeast: -1%; NS1 function inh: 3%; CHX counter: 21*

How did CC(=O)c1cccc(NC(=S)NC(=O)c2cncc(Br)c2)c1 do in these assays?
Shiga inhibitor: 31; NS1 function inh: 19%; CHX counter: 20*

Results for CCN(/C(N)=N/c1nc(C)cc(C)n1)c1ccccc1 ?
Shiga inhibitor: 20; SARS PLpro yeast: 3%; NS1 function inh: 3%; CHX counter: 13*

What do the screens show for `CSc1ccc(/C=N/NC(=O)c2ccc(C)c(C)c2)cc1`?
Shiga inhibitor: 52*; SARS PLpro yeast: -2%; NS1 function inh: inconclusive; CHX counter: 44*

Results for Cc1ccc(-c2ccc(C(=O)O)o2)cc1Cl ?
Shiga inhibitor: 38; SARS PLpro yeast: -1%; NS1 function inh: -53%; CHX counter: 16*

What do the screens show for `Cc1ccc(S(=O)(=O)N2CCN(C(=O)COC(=O)CNC(=O)c3ccc(Cl)cc3Cl)CC2)cc1`?
SARS PLpro yeast: -1%

How did NNc1nc2ccc(F)cc2s1 do in these assays?
Shiga inhibitor: 136*; SARS PLpro yeast: -46%; NS1 function inh: -7%; CHX counter: 78*

What do the screens show for `CC(=O)c1ccc(NC(=O)c2ccc(NC(=O)CCS(=O)(=O)c3cccs3)cc2)cc1`?
Shiga inhibitor: 192*; SARS PLpro yeast: 23%; NS1 function inh: -6%; CHX counter: 18*

How did Cc1ccc(N=Cc2sc(O)c3ccccc23)cc1 do in these assays?
Shiga inhibitor: 80*; SARS PLpro yeast: -3%; NS1 function inh: -5%; CHX counter: 33*

How did O=[N+]([O-])c1cccc2ccc(/C=C/c3ccc(C(F)(F)F)cc3)nc12 do in these assays?
Shiga inhibitor: 31; SARS PLpro yeast: -2%; NS1 function inh: 4%; CHX counter: 21*

Results for CCN(CC)CCNC(=O)c1sc2nc(-c3ccccc3)cn2c1C ?
Shiga inhibitor: 13; SARS PLpro yeast: -2%; NS1 function inh: 1%; CHX counter: -1
